Assay outcomes as filed in PubChem BioAssay.
USP8 block: human USP8 deubiquitinase inhibition. P40818. purified USP8, Ub-rhodamine cleavage fluorescence, 30 min. inhibition, % at 20 µM. 47,000 compounds, 4.2% hits
OTUD3 block: blocks human OTUD3 ubiquitin-rhodamine cleavage | Q5T2D3 | purified OTUD3, Ub-rhodamine fluorescence, 2 h | inhibition, % at 25 µM | 47,000 compounds, 0.7% hits
USP28 block: blocks human USP28 ubiquitin-rhodamine cleavage | 47,000 compounds, 3% hits | purified USP28, Ub-rhodamine cleavage fluorescence, 30 min | Q96RU2 | inhibition, % at 25 µM
USP30 inh: human USP30 deubiquitinase inhibition | AID 1645860 | inhibition, % at 25 µM | 47,000 compounds, 5.3% hits | Q70CQ3 | purified USP30, Ub-rhodamine cleavage fluorescence
USP10 block: inhibitors of human USP10 deubiquitinase; Q14694; purified USP10, Ub-rhodamine fluorescence, 60 min; inhibition, % at 20 µM; 47,000 compounds, 1.1% hits; AID 1645856
USP17 inh: blocks human USP17 ubiquitin-rhodamine cleavage; purified USP17, Ub-rhodamine cleavage fluorescence, 3 h; 47,000 compounds, 6.5% hits; AID 1645855; inhibition, % at 50 µM
Numbers without * were called inactive; i = inactive; · = not tested or not shown. In the library only some 13% were active in any assay of this set; here they are far more common. No stated cut-off is given here; in the data, active means inhibition above about 30%; inactive means the rest.

SMILES | USP8 block | OTUD3 block | USP28 block | USP30 inh | USP10 block | USP17 inh
O=C(Nc1ccccc1-c1cnn(-c2ccccc2)c1)c1ccccc1Cl | 18 | 7 | 20 | 41* | -1 | ·
CN(C(=O)Cn1c(=O)n(CCC(=O)NCc2ccc3c(c2)OCO3)c(=O)c2ccccc21)C1CCCCC1 | 16 | 12 | 12 | 30* | -1 | 0
CC1(c2ccc3c(c2)CCC3)NC(=O)N(Cc2cc(=O)n3ccsc3n2)C1=O (centres undefined) | 16 | 0 | 7 | -31 | -8 | 33*
COC[C@H]1O[C@@H](O[C@@H]2OC[C@@H]3O[C@]4(O[C@H]3[C@H]2OC(=O)C(C)C)O[C@H](C)[C@@](O)(C(C)=O)[C@@H]2OCO[C@H]24)[C@@H](OC)[C@@H](O)[C@@H]1O[C@@H]1O[C@H](C)[C@H](OC)[C@H](O[C@H]2C[C@@]3(C)O[C@@]4(C[C@@H](O)[C@H](O[C@H]5C[C@@H](O)[C@H](OC(=O)c6c(C)c(Cl)c(O)c(Cl)c6OC)[C@@H](C)O5)[C@@H](C)O4)O[C@@H]3[C@@H](C)O2)[C@H]1O | 10 | -2 | 1 | 17 | 2 | 0
Cc1nn(C)c(C(=O)Oc2cc(Cl)cc(Cl)c2)c1[N+](=O)[O-] | -24 | 6 | 0 | 17 | 5 | 5
COc1ccc(NC(=O)Nc2ccc3nc4n(c(=O)c3c2)CCCC4)cc1OC | 2 | 6 | 31* | 12 | 6 | 4
O=C(Cn1ccc2ccc(Cl)cc21)NCc1cccnc1 | -22 | 3 | 5 | 0 | -1 | -5
O=c1[nH]c(CN2CCN(S(=O)(=O)c3ccccc3Cl)CC2)nc2ccccc12 | -14 | -23 | -25 | -55 | -7 | -25
COC(=O)C(Cc1ccccc1)NC(=O)CSc1nc2ccc(Cl)cc2[nH]1 (centres undefined) | 43* | -13 | 0 | -24 | -1 | 7
O=C(Cn1c(=O)n(CC(=O)NC2CCCC2)c(=O)c2ccccc21)Nc1ccc(Br)cc1 | 9 | 12 | 24 | 41* | 5 | 38*
Cc1nc(Nc2ccc(Cl)cn2)sc1C(=O)NCc1ccccn1 | 50* | 0 | 13 | 18 | 2 | 9
COc1ccccc1-c1noc(C2CCCN(S(=O)(=O)c3ccc(C)cc3)C2)n1 (centres undefined) | 2 | 3 | 3 | 2 | 1 | 0
Cc1ccnc(C2CCN(C(=O)c3cc4nc(C)cc(C)n4n3)C2)n1 (centres undefined) | -32 | -1 | -9 | -34 | 3 | -12
Cc1nnc(-c2c(C)[nH]c(C)c2S(=O)(=O)N2CCN(c3ccccc3C)CC2)o1 | -134 | -100 | -118 | -237 | -5 | -160
Cc1nn(C)c(NC(=O)Nc2ccccc2F)c1C1=CCCCC1 | 2 | 6 | 5 | 34* | -1 | 24
O=C(NCc1noc(CCc2ccccc2)n1)C1CCCC1 | 8 | 3 | -7 | -6 | -9 | -2
COc1ccc(C(=O)NC(Cc2ccccc2)c2nc3ccccc3[nH]2)c(OC)c1 (centres undefined) | 95* | -2 | 28 | 1 | 18 | 71*
COc1cc2ccccc2cc1C(=O)Nc1cccc(C)c1C | 6 | 5 | · | · | 4 | 57*
O=C(Cn1cnc2sccc2c1=O)N1CCc2ccccc21 | -18 | 0 | 19 | -26 | -4 | 27
CCN(CC)c1ccc2nnc(CCC(=O)N3CCCCC3)n2n1 | 2 | -2 | -3 | -8 | -2 | -2
O=C(CSc1nncc2ccccc12)Nc1ccc2c(c1)OCO2 | -22 | 6 | 10 | 57* | 2 | -9
CCc1ccc(NC(=O)CSc2nc3nccnc3c(=O)n2Cc2ccc(F)cc2)cc1 | 44* | 0 | -9 | -1 | 21 | 7
O=S1(=O)CCN(Cc2ccccc2)c2c(F)nc(N3CCCCC3)c(F)c21 | 87* | -4 | -9 | -22 | -1 | 53*
COc1ccc(NC(=O)COc2ccc(F)cc2C(C)=O)cc1S(=O)(=O)N1CCOCC1 | 3 | 16 | 10 | 0 | -3 | 2
COc1ccc(Cl)cc1NC(=O)CSc1ncnc2nc[nH]c12 | 74* | -1 | 43* | 33* | 47* | 26
N[C@@H]1CC[C@H](O)[C@@H](N2CCN(c3ccccc3)CC2)[C@@H]1O | -96 | 9 | 4 | -1 | 0 | 1
CC1CCN(c2nc(F)c3c(c2F)S(=O)(=O)CCN3Cc2ccccc2)CC1 | 92* | 5 | 6 | -10 | -1 | 48*
COCCN1C(=O)C[C@@H]2[C@H]1CCN2C(=O)c1ccc2ccccc2n1 | -48 | 1 | 2 | 4 | 0 | -2
O=C(Nc1ccc2c(c1)OCCO2)N1CCC2(CC1)Nc1ccccc1-n1cccc12 | 0 | 10 | 19 | 22 | 5 | 14
O=S1(=O)CCC(S(=O)(=O)Nc2cccc(C(F)(F)F)c2)C1 (centres undefined) | 0 | -4 | -8 | -96 | 0 | -38
